# From PubChem BioAssay
# Active and inactive are the calls of the source.
# Columns and labels:
# [1] = test system: Plasmodium falciparum Sir2 (PF13_0152, Sir2A); assay: pfSir2 binders on small-molecule microarrays, primary screen, biochemical, small-molecule microarray, 635 nm fluorescence (AID 1098); details: small-molecule microarray binding, fluorescence 635 nm; higher = more signal;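 note: score merges spot fluorescence intensity with its signal-to-noise ratio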
# [2] = small-molecule microarray binders of probe aDKK1, primary screen, biochemical, biotinylated probe, 635/667 nm fluorescence (AID 1099); details: higher = more signal;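 note: score merges 667nm spot fluorescence with signal to noise across triplicate slides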
# [3] = small-molecule microarray binders of probe aCHRDL2, primary screen, biochemical, biotinylated probe, 635/667 nm fluorescence (AID 1100); details: higher = more signal
# [4] = splicing luciferase reporter signal modulators, primary screen, spliceosome inhibition project, cell-based, HEK293, splice +/- reporter (AID 1101); details: luminescence, 24 h, higher = more signal, called active from +8 up or from −8 down;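 note: HEK293 cells carrying a splicing-competent luciferase reporter gene; test concentration not given here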
# [5] = target: Fibroblast growth factor 10 (Homo sapiens) (UniProt O15520); assay: FGF10 binders on small-molecule microarrays, primary screen, biochemical, small-molecule microarray, 635 nm fluorescence (AID 1102); details: FGF10 binding, fluorescence 635 nm, higher = more signal
# Sequence of Fibroblast growth factor 10 (Homo sapiens) (O15520 whole entry, looked up): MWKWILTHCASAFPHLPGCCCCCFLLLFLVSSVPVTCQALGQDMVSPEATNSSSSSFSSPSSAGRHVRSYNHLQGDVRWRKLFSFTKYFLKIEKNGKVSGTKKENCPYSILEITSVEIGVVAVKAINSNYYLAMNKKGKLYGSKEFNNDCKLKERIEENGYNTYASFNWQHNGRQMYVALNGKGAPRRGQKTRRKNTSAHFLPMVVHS
# [6] = test system: glycogen synthase kinase-3 (GSK3A per assay name; protocol says GSK3B); assay: GSK3 binders on small-molecule microarrays, primary screen, biochemical, small-molecule microarray, 635 nm fluorescence, GSK3A (AID 1103); details: small-molecule microarray binding, fluorescence 635 nm; higher = more signal; note: the record names both GSK3A and GSK3B
# [7] = target: Epidermal growth factor receptor (Homo sapiens) (UniProt P00533); assay: EGFR binders on small-molecule microarrays, primary screen, biochemical, small-molecule microarray, 635 nm fluorescence (AID 1104); details: EGFR binding, higher = more signal;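 note: score merges 667 nm emission intensity with spot signal to noise over triplicate slides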
# Sequence of Epidermal growth factor receptor (Homo sapiens) (P00533 whole entry, looked up): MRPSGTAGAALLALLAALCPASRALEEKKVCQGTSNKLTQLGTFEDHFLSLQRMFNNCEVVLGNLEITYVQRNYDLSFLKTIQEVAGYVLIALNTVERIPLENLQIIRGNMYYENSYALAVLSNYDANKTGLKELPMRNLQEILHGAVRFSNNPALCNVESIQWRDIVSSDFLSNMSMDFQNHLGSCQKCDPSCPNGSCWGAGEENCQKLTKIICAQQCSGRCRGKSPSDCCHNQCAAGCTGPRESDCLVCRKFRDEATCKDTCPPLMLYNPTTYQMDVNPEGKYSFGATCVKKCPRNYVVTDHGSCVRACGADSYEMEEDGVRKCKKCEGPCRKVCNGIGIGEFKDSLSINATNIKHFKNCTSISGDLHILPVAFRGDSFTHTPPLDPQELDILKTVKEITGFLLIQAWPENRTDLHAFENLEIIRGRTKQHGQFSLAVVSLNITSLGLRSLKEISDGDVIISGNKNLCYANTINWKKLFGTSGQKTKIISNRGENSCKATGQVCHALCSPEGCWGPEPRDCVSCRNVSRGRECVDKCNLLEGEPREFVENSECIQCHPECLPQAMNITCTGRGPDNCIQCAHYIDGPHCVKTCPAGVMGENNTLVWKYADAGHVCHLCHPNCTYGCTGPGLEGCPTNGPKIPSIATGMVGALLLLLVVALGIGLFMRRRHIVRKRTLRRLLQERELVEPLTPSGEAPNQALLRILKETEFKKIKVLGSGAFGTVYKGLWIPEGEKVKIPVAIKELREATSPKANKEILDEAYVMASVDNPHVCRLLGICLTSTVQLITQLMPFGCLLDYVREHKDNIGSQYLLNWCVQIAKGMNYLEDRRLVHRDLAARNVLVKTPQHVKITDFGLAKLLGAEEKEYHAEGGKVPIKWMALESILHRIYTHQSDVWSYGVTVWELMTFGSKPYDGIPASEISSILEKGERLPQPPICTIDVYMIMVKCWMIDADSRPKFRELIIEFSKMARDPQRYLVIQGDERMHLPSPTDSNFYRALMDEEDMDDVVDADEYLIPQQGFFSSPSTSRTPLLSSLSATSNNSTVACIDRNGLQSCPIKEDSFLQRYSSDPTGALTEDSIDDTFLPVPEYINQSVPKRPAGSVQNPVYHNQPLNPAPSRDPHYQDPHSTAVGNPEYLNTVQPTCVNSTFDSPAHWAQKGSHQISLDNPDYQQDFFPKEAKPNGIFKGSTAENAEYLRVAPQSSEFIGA
# [8] = target: Follistatin-related protein 3 (Homo sapiens) (UniProt O95633); assay: FSTL3 binders on small-molecule microarrays, primary screen, biochemical, small-molecule microarray, 635 nm fluorescence (AID 1105); details: FSTL3 binding, higher = more signal;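 note: score merges emission near 667 nm and signal to noise per printed spot across three slides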
# Sequence of Follistatin-related protein 3 (Homo sapiens) (O95633 whole entry, looked up): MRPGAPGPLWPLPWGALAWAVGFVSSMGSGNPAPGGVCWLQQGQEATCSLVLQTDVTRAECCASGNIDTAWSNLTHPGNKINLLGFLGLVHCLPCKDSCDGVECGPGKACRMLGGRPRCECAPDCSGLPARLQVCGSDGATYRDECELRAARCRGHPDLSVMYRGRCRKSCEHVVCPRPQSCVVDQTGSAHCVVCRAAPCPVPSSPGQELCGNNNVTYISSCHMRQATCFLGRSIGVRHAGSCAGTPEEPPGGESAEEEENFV
# [9] = target: Dickkopf-related protein 1 (Homo sapiens) (UniProt O94907); assay: DKK1 binders on small-molecule microarrays, primary screen, biochemical, small-molecule microarray, 635 nm fluorescence scan (AID 1106); details: DKK1 binding, higher = more signal;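 note: score merges emission near 667 nm with signal to noise over three replicate slides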
# Sequence of Dickkopf-related protein 1 (Homo sapiens) (O94907 whole entry, looked up): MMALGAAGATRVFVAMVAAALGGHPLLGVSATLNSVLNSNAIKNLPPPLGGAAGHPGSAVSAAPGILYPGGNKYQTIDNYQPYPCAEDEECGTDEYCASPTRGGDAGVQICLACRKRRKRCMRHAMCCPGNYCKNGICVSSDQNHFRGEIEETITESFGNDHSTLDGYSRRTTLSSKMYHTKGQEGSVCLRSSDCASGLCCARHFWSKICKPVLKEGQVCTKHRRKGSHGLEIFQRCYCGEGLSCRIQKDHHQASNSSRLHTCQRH
# [10] = test system: Inhibin beta A chain (activin A); assay: INHBA (activin A) binders on microarrays, primary screen, biochemical, small-molecule microarray, 635 nm fluorescence scan (AID 1107); details: small-molecule microarray binding, higher = more signal;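 note: mouse activin A protein probed at 4.33 µg/mL on printed slides; score merges bound-protein fluorescence near 667 nm with spot signal-to-noise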
# [11] = test system: Human papillomavirus type 1a protein E7 (residues 44-93); assay: HPV1a E7 fragment binders on microarrays, primary screen, biochemical, small-molecule microarray, residues 44-93, 635 nm fluorescence (AID 1108); details: small-molecule microarray binding, fluorescence 635 nm; higher = more signal;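 note: E7 fragment applied at 1 µg/mL in TBST for 1 h at 4 C; score combines spot fluorescence with its signal to noise ratio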
# [12] = modulators of HCV replicon luciferase signal, primary screen, HCV replication inhibitor project, Huh7 cells, luciferase reporter (AID 1109); details: 48 h, higher = more signal;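 note: huh7 hepatoma cells harbouring a luciferase neomycin HCV replicon reporter; luciferase luminescence as measure of HCV replicon replication; test concentration not given here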
# [13] = target: Left-right determination factor 2 (Homo sapiens) (UniProt O00292); assay: LEFTY2 binders on small-molecule microarrays, primary screen, biochemical, small-molecule microarray, 635 nm fluorescence scan (AID 1110); details: LEFTY2 binding, higher = more signal
# Sequence of Left-right determination factor 2 (Homo sapiens) (O00292 whole entry, looked up): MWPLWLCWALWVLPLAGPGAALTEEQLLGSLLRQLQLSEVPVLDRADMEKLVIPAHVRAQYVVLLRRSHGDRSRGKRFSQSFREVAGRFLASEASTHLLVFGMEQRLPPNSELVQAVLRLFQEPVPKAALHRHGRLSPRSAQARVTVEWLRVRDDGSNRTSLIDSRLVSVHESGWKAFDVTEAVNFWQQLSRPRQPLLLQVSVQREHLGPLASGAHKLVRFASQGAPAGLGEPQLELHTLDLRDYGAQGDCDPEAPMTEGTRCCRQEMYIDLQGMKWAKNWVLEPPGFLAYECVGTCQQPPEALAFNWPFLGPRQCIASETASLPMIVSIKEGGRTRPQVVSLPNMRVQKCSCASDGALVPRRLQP
# [14] = target: Calmodulin-1 (Homo sapiens) (UniProt P0DP23); assay: CALM1 binders on microarrays, EGTA buffer, profiling panel, biochemical, small-molecule microarray, Cy5-labelled CALM1 (AID 1111); details: Cy5-CALM1 binding fluorescence, higher = more signal;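 note: labelled calmodulin applied in Tris saline Tween buffer holding calcium plus EGTA and DTT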
# [15] = target: Calmodulin-1 (Homo sapiens) (UniProt P0DP23); assay: calcium-bound CALM1 binders on microarrays, profiling panel, artefact control for SMM control-protein annotation, biochemical, small-molecule microarray, Cy5-labelled CALM1, plus calcium (AID 1112); details: Cy5-CALM1 binding fluorescence, higher = more signal;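 note: score merges spot fluorescence with signal to noise from triplicate slides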
# [16] = small-molecule microarray binders of probe aWnt5a, primary screen, biochemical, biotinylated probe, 635/667 nm fluorescence (AID 1113); details: higher = more signal;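 note: score merges 667 nm fluorescence intensity with signal-to-noise per printed feature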
# [17] = small-molecule microarray binders of probe aShh, primary screen, biochemical, biotinylated probe, 635/667 nm fluorescence (AID 1114); details: higher = more signal;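 note: probe is biotin-labelled aShh protein from a stem cell growth factor screen; measures binding of labelled protein to compounds printed on the slide; score merges feature fluorescence at 667 nm with signal-to-noise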
# [18] = small-molecule microarray binders of probe aNog, primary screen, biochemical, biotinylated probe, 635/667 nm fluorescence (AID 1115); details: higher = more signal;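 note: probe is biotinylated aNog protein used at 0.15 µg/mL for 1 h at 4 C; z-score combines 667 nm fluorescence of each spot with its signal to noise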
# [19] = target: Torsin-1A-interacting protein 1 (Homo sapiens) (UniProt Q5JTV8); assay: LAP1 binders from COS7 cell lysate, primary screen, small-molecule microarray, 635/667 nm fluorescence (AID 1116); details: COS7-hLAP1 lysate binding, 635 nm fluorescence, higher = more signal
# Sequence of Torsin-1A-interacting protein 1 (Homo sapiens) (Q5JTV8 whole entry, looked up): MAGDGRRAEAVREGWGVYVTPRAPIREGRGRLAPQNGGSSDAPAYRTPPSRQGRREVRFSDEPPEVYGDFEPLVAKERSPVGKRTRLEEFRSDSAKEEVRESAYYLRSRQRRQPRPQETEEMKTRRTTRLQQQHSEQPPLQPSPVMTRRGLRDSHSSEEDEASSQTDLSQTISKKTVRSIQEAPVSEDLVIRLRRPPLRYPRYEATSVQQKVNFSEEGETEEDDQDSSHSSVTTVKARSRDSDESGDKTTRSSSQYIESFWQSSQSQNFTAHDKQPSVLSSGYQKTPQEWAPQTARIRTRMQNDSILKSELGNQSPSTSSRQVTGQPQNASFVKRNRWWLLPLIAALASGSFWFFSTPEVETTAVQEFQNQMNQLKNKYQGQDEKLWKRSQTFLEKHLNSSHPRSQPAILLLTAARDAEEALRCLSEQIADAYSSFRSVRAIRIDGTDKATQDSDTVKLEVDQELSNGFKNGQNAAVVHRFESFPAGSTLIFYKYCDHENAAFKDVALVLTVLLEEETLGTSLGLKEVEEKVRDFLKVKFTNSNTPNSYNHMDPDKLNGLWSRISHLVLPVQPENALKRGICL
# [20] = target: Alpha-bungarotoxin (Bungarus multicinctus) (UniProt P60615); assay: alpha-bungarotoxin binders on microarray, profiling panel, artefact control for SMM control protein annotation, biochemical, small-molecule microarray, Alexa647 label, 635/667 nm fluorescence (AID 1117); details: alpha-BTX-A647 binding fluorescence, higher = more signal
# Sequence of Alpha-bungarotoxin (Bungarus multicinctus) (P60615 whole entry, looked up): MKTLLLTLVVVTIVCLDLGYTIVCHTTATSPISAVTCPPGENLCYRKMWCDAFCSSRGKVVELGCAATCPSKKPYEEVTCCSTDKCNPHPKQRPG
Structure (SMILES),composite z-score [1],composite z-score [2],composite z-score [3],z-score [4],composite z-score [5],composite z-score [6],composite z-score [7],composite z-score [8],composite z-score [9],composite z-score [10],composite z-score [11],z-score [12],composite z-score [13],composite z-score [14],composite z-score [15],composite z-score [16],composite z-score [17],composite z-score [18],composite z-score [19],composite z-score [20]
CC(C)C[C@@H]1NC(=O)[C@H]2C[C@@H](C(=O)NCCCCCCN(C)C)[C@@H](c3cccc(OCCO)c3)N2C1=O,1.5,0.346,0.124,-0.152 (inactive),1.01,1.21,0.317,1.35,1.74,1.1,1.24,0.35,1.38,-2.44,-1.26,-0.0792,0.108,-0.216,2.04,1.61
C=C(CCCC)C(=O)CC[C@@H](OC(C)=O)c1cccc(OCCO)c1,1.12,-0.278,-0.654,0.726 (inactive),0.195,-0.249,-0.161,0.158,0.329,0.474,-0.701,-4.56,0.333,-0.602,-1.28,-0.12,-0.0227,-0.0381,2.13,-0.0603
CC=CC1=C(CO)[C@H](O)[C@H]2O[C@H]2[C@H]1O,0.412,-0.346,-0.786,-0.383 (inactive),0.805,1.23,0.393,0.578,1.07,-0.047,0.598,-0.956,0.827,-0.381,-1.02,-0.0758,-0.304,-0.309,-0.134,-0.0092
Cc1ccc(S(=O)(=O)N[C@@H]2COC(=O)[C@H](C)COC(=O)CC=C[C@H]2C)cc1,-0.0259,-0.291,-0.589,0.159 (inactive),0.66,0.771,0.751,1.41,1.8,1.16,-0.45,0.668,0.602,-0.163,-0.964,-0.13,-0.117,-0.425,0.438,0.0762
COC(=O)[C@]1(CO)N=C(c2ccc(OCCCO)cc2)O[C@@H]1c1ccccc1N=[N+]=[N-],0.428,0.341,0.194,-0.121 (inactive),1.36,0.521,0.384,0.393,0.356,0.653,0.812,0.411,0.274,-0.323,-0.629,0.0189,-0.226,-0.215,1.6,-0.0978
COC(=O)[C@H](C)NC(=O)[C@@H](C)CO,0.241,0.0939,-0.469,0.364 (inactive),0.572,0.844,0.499,0.258,0.338,-0.776,1.25,-0.431,0.5,0.601,-0.369,-0.0445,-0.0035,0.243,0.924,0.855
O=C1[C@H]2[C@H]3[C@H](O)[C@H](O)CC(=NO[C@@H]4O[C@H](CO)[C@@H](O)[C@H](O)[C@H]4O)[C@H]3CC[C@H]2C(=O)N1Cc1ccc2c(c1)OCO2,0.381,0.215,0.821,-0.0194 (inactive),-0.0585,-0.417,-0.678,-0.387,-0.899,-0.401,1.44,-0.594,-0.515,-0.603,-0.329,-0.115,-0.397,0.0327,0.441,1.02
C#CCCCON=C1C[C@@H](O)[C@@H](O)[C@@H]2[C@@H]3C(=O)N([C@@H](C)c4ccccc4)C(=O)[C@@H]3CC[C@H]12,0.933,-0.253,-0.483,-1.28 (inactive),0.478,0.283,0.474,0.921,0.618,0.551,0.207,-0.638,0.45,0.0505,-0.602,0.0354,0.0796,-0.285,0.418,0.375
COC(=O)C1=C(C)[C@@H](O)[C@@H](C)[C@H](c2c(OC)c(OC)c(C)c(OC)c2OC)O1,0.191,-0.27,-0.595,-0.361 (inactive),0.256,-0.419,0.269,0.398,0.56,0.394,-0.685,-0.566,0.494,-0.628,-0.787,-0.171,-0.0011,-0.135,0.272,0.138
COCCCNC(=O)[C@]1(CCC(=O)OC(C)(C)C)N=C(c2ccc(OCCCO)cc2)O[C@@H]1c1ccccc1N=[N+]=[N-],1.31,0.314,0.999,-1.14 (inactive),1.29,1.33,0.287,1.06,0.0998,0.772,1.45,0.971,0.197,1.88,0.671,0.183,0.0948,1.56,1.21,1.64
C=CCN1C(=O)[C@]2(O[C@H](CCn3cc(CCO)nn3)[C@@H]([Si](C)(C)c3ccc(OC)cc3)[C@@H]2C)c2cc(N3CCOC3=O)ccc21,1.62,-0.286,0.223,2.29 (inactive),0.301,0.341,-0.82,-0.609,-0.555,0.175,1.07,-3.46,-0.264,0.504,-0.463,-0.0403,-0.0356,-0.0841,1.52,0.465
